The values that follow come from PubChem BioAssay (Tox21).

The structures appear in SMILES notation. Values without a mark were called inactive. Records with an inconclusive call do not appear. Calls of active or inactive are those of the source. Unless noted, calls come from the whole dose curve; as a rule, active = well fitted curve in the direction sought with a large enough effect in the repeat runs; inconclusive = weak or mixed curves; inactive = no such curve, though single readings can be large; an effect the other way counts as inactive or inconclusive.

Test [1] can be described thus: qHTS assay for small molecules that induce genotoxicity in human embryonic kidney cells expressing luciferase-tagged ATAD5 (AID 651632). Note: nearly all actives have a fitted effect of over 15% in size. A digest of the protocol: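 Luminescence read-out: after 16 hr compound exposure at 37C, ATAD5-luciferase HEK293T cells received Amplite, 30 min RT, then CCD imaging. A rise in signal marks genotoxic stress.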
Test [2] can be described thus: qHTS assay for small molecule agonists of the p53 signaling pathway - cell viability (AID 651633; calls by dose curve;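 note: p53RE-bla HCT reporter cells with a stable beta-lactamase p53 reporter; series mostly up to about 83 µM; nearly all actives have a fitted effect of over 30% in size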). A digest of the protocol: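 p53RE-bla cells, seeded at 4,000 per well and rested 5 h at 37 C/5% CO2, received compounds in DMSO for 16 h at 37 C. CellTiter-Glo was then added, and luminescence was read after 30 min at room temperature to gauge cytotoxicity.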
Test [3] can be described thus: qHTS assay for small molecules that induce genotoxicity in human embryonic kidney cells expressing luciferase-tagged ATAD5 - cell viability (AID 651634; calls by dose curve; note: nearly all actives have a fitted effect of over 25% in size). A digest of the protocol: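 HEK293T ATAD5-luc cells, 2,000/well; compound 15.5 hr, 37C/5% CO2; CellTiter-Fluor 30 min, 37C; fluorescence read.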
Test [4] is described as follows: qHTS assay for small molecule disruptors of the mitochondrial membrane potential - cell viability (AID 720634; calls by dose curve;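 note: human HepG2 liver cancer cells; series mostly up to about 83 µM; nearly all actives have a fitted effect of over 20% in size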). A digest of the protocol: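 Luminescence from CellTiter-Glo (ATP content) gave viability in HepG2 cells, read in the same wells as the MMP dye assay after 1 hr compound exposure at 37 C.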
A short description of test [5]: qHTS assay for small molecule disruptors of the mitochondrial membrane potential (AID 720635). Note: potency is the fitted concentration of half-maximal effect. A digest of the protocol:
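HepG2 cells (2,000/well) attached overnight at 37C, then took compound for 1 hr at 37C, 5% CO2. Mito-MPS dye was added for 30 min; fluorescence was read at 490/535 nm (monomers) and 540/590 nm (aggregates).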

Test [6] in a line: qHTS assay to test for compound auto fluorescence at 590 nm (red) in HepG2 cells (AID 720674). Summed up: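 Compound auto-fluorescence is scored relative to Rose Bengal sodium, measured at 540/590 nm in live HepG2 cultures after 1 hr compound contact (37 C, 5% CO2).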
Test [7] in a line: qHTS assay to test for compound auto fluorescence at 535 nm (green) in HepG2 cells (AID 720675).
Test [8] in a line: qHTS assay to test for compound auto fluorescence at 590 nm (red) in HEK293 cells (AID 720679). Summed up: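 Red channel, Ex/Em 540/590nm; signal expressed as equivalency to Rose Bengal sodium. HEK293, 2,000 cells/well, 10% dialyzed FBS; 23 nL compound pinned after 4-5 hr attachment; overnight 37C/5% CO2 before reading.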
Test [9] in a line: qHTS assay to test for compound auto fluorescence at 460 nm (blue) in HEK293 cells (AID 720678). Summed up:
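Blue read-out at excitation 405 nm and emission 460 nm follows overnight compound exposure of HEK293 cells at 37C in 5% CO2. Activity is given as auto fluorescence equivalency to triamterene.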
% is set by controls: 0 for no effect and ±100 for the full control effect.

As for `C=Cc1ccc(C=C)cc1`, the Potency result in [1], in test [2], in test [3], in test [4] and in [5] was “inactive” throughout. The call in test [6], in test [7] and in [8] was inactive.

As for `O=[N+]([O-])c1ccc(Cl)cc1Cl`, the Potency entry in test [1], in test [2], in test [3], in test [4], in [5] and in test [9] was “inactive” each time. In addition, the compound was called inactive in [6] and in test [8].

With `C=CC(=O)OCCCCCCCCCC`, the Potency entry in test [1], in test [2], in test [3], in test [5] and in test [9] was “inactive” throughout. Further, the compound was classed as inactive in test [6], in test [7] and in test [8].

`NC(=O)c1cc[n+](CC2=C(C(=O)[O-])N3C(=O)[C@@H](NC(=O)Cc4cccs4)[C@H]3SC2)cc1`: the Potency entry in [1], in test [2], in [3], in test [4] and in test [5] was “inactive” in each case. The fluorescence, relative to Rose Bengal in test [6] is -0.33% [at 18.6 µM]. The fluorescence, % of fluorescein control in test [7] is -0.0242% [at 18.6 µM]. Besides, the fluorescence, % of triamterene in test [9] is 0.803% [at 18.6 µM]. For the same compound, the fluorescence, % of fluorescent control in test [8] was 0.0624% [at 18.6 µM].

With `C1=COCCC1`, the Potency result in [1], in test [2], in test [3], in test [4] and in test [9] was “inactive” in each case. For the same compound, the compound was classed as inactive in [6] and in [8].

In the case of `CCCCCCCCC(=O)OCC(C)OC(=O)CCCCCCCC` (centres undefined), the Potency entry in [1], in test [2], in test [3], in test [4], in test [5] and in [9] was “inactive” each time. The result in test [6], in test [7] and in test [8] was inactive.

As for `N#C[C@@H]1CC(F)(F)CN1C(=O)CNC1CC2CCC(C1)N2c1ncccn1` (some centres undefined), the Potency entry in test [1], in test [2], in test [3], in test [4] and in test [9] was “inactive” each time. Also, the result in [6], in [7] and in test [8] was inactive.

For `CC(C(=O)O)c1ccc2c(c1)Cc1cccnc1O2` (centres undefined), the Potency result in test [1], in [2], in [3], in test [4], in [5] and in test [9] was “inactive” each time. Further, the compound was called inactive in [6], in [7] and in test [8].

For `C[C@@H](O)[C@H]1C(=O)N2C(C(=O)O)=C(S[C@@H]3CN[C@H](CNS(N)(=O)=O)C3)[C@H](C)[C@H]12`, the Potency result in test [1], in test [2], in test [3], in test [4], in test [5] and in test [9] was “inactive” in each case. Further, the compound was called inactive in test [6], in test [7] and in test [8].

As to `O=Cc1ccc(Cl)c([N+](=O)[O-])c1`, the Potency result in test [1], in [2], in test [3], in test [4] and in [9] was “inactive” throughout. In addition, the compound was classed as inactive in [6], in test [7] and in test [8].

In the case of `CC/C=C\CCO`, the Potency result in [1], in [2], in [3] and in test [9] was “inactive” each time. Further, the call in test [6], in test [7] and in test [8] was inactive.

On to `CC(=O)CC/C=C(\C)CC/C=C(\C)CC/C=C(\C)CCC=C(C)C`, for which the Potency entry in [1], in [2], in test [3], in test [4], in test [5] and in test [9] was “inactive” each time. The result in [6], in [7] and in [8] was inactive.

Consider `CCCC1CCOC(C)S1` (centres undefined), for which the Potency entry in test [1], in [3], in test [4], in test [5] and in test [9] was “inactive” in each case. Besides, the compound was classed as inactive in [6] and in test [8].

Regarding `CC(C)=CCC[C@H](C)CCO`, the Potency entry in [1], in test [3], in test [4] and in [9] was “inactive” throughout. The outcome in test [6], in [7] and in test [8] was inactive.

For the compound `COc1ccc(/C=C/c2cc(OC)cc(=O)o2)cc1`, the Potency result in [2], in test [3], in test [4], in test [5] and in test [9] was “inactive” each time. The result in test [6], in test [7] and in [8] was inactive.

For the compound `O=C(NC1CCN(CCc2c[nH]c3ccccc23)CC1)c1ccccc1`, the Potency result in [1], in test [3] and in test [4] was “inactive” each time. The result in test [6], in test [7] and in [8] was inactive.

As to `CC(C)(C(=O)O)c1ccc(C(O)CCCN2CCC(C(O)(c3ccccc3)c3ccccc3)CC2)cc1` (centres undefined), the Potency entry in [1], in test [2], in [4], in test [5] and in [9] was “inactive” each time. The compound was classed as inactive in test [6], in [7] and in test [8].

For `c1ccc(CN(Cc2ccccc2)Cc2ccccc2)cc1`, the Potency entry in [1], in test [3], in test [4] and in test [9] was “inactive” in each case. The Potency in [5] is 30.6 µM (active). The compound was classed as inactive in test [6] and in test [8].

Consider `CCOc1ccc2c(c1)C(C)CC(C)(C)N2` (centres undefined), for which the Potency entry in [1], in [3] and in test [9] was “inactive” in each case. Moreover, the compound was classed as inactive in [6], in [7] and in test [8].

In the case of `O=C(O)c1cccnc1Nc1cccc(C(F)(F)F)c1`, the Potency result in test [2], in test [3] and in [9] was “inactive” throughout. In addition, in [5], the Potency is 11.9 µM (active). Also, the compound was classed as inactive in test [6], in test [7] and in test [8].

Consider `O=c1[nH]nc(-c2ccc([N+](=O)[O-])o2)o1`, for which the Potency result in test [1], in test [2] and in test [9] was “inactive” each time. Besides, in [5], the Potency was 43.3 µM (active). The compound was called inactive in test [6], in [7] and in test [8].

`CCCCC(CC)COCCC#N` (centres undefined): the Potency result in test [1], in test [2], in [4], in [5] and in [9] was “inactive” throughout. Further, the compound was called inactive in [6], in test [7] and in test [8].

In the case of `c1ccc(-c2ccc(-c3ccccc3)cc2)cc1`, the Potency result in [2] and in [4] was “inactive” each time. In addition, the fluorescence, relative to Rose Bengal in [6] was -0.399% [at 18.6 µM]. Further, the fluorescence, % of fluorescent control in test [8] is 0.554% [at 18.6 µM].
